Bioassay records (PubChem BioAssay)
Shown are actives, neighbours in structure and some others; about 2.2% of the full set was active somewhere.
Nrf2 inh – Nrf2 qHTS screen for inhibitors; AID 504444, 2011; 2.1% of 360,000 active; Potency, µM (titrated, usually from 46 µM), usual class: inhibitors; A549 ARE-Fluc reporter, luciferase luminescence, 18-24 h; also: nearly all actives have a fitted effect of over 60% in size
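In this cell-based qHTS, ARE-driven firefly luciferase in A549 cells reports Nrf2 activity; the luminescent signal after BugLite lysis is the measured value, with a prior CellTiter-Fluor read for cell health.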
GALK inh – qHTS Assay for Inhibitors of Human Galactokinase (GALK); Potency, µM (titrated, usually from 57.5 µM), actives largely listed as inhibitors; P51570; AID 1868, 2009; 0.007% of 270,000 active; Purified GALK, Kinase-Glo residual ATP luminescence
Target sequence (P51570 whole entry, looked up): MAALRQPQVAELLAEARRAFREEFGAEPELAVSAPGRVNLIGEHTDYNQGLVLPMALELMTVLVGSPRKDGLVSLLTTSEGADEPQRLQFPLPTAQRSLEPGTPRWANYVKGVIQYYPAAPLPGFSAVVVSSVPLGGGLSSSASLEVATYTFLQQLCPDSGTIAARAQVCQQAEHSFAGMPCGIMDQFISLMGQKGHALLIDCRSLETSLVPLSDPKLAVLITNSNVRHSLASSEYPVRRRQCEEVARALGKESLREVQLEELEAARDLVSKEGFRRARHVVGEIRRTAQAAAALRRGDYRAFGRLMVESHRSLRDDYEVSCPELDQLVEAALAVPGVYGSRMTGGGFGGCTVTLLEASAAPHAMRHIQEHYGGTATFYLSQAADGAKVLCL
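5 nM enzyme, 35 uM ATP, 100 uM galactose, 20 mM HEPES pH8.0, 5 mM MgCl2; 1 h RT; residual ATP by Kinase-Glo Plus luminescence, qHTS format.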
miR-21 act – qHTS Assay for Modulators of miRNAs and/orActivators of miR-21 | Potency, µM (top dose mostly 38.3 µM), hits mostly activators | AID 2288, 2010 | 340,000 tested, under 10 active | HeLa miR-21 FLuc reporter, luciferase, 48 h;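 also: miR-21 action dims this reporter so a rising signal means less miR-21 action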
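Compounds were titrated across several concentrations (up to approximately 40 uM) and incubated 48 hours with HeLa miR-21-FLuc reporter cells (miR-21 target sequence downstream of FLuc, endogenous miR-21). Readout was firefly luciferase luminescence after lytic detection reagent.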
A549 tox-1 – Nrf2 qHTS screen for inhibitors: counterscreen for cytotoxicity; A549 ARE-Fluc cells, CellTiter-Fluor viability, 18-24 h; Potency, µM (doses to about 46 µM), usual class: inhibitors; 0.16% of 390,000 active
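A549 ARE_Fluc cells in 5% FBS OPTI-MEM were exposed to compounds in concentration-response for 18-24 h at 37 deg C. Viability was read by CellTiter-Fluor fluorescence (Ex 405/Em 525) after 30 min, before the luciferase read.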
Nrf2 activator – qHTS of Nrf2 Activators; Potency, µM (series often up to 46.1 µM), hits mostly activators; 0.31% of 410,000 active; AID 624171, 2012; AREc32 ARE-luciferase reporter (MCF7-derived line), luminescence, 24 h; also: nearly all actives have a fitted effect of over 65% in size
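AREc32 cells carrying an ARE-driven firefly luciferase, 1000 cells/well in OPTI-MEM with 5% FBS, dosed after overnight attachment and incubated 24 hr at 37 deg C. Steady-Glo luminescence read after 30 min at RT.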
PI4K2A block – qHTS for small molecular inhibitors of PI4K2A; AID 1346378, 2018; purified PI4K2A, ADP-Glo luminescence, 1 h; stronger effect = lower value; 0.13% of 420,000 active; activity change, negative = inhibition, % at 76.9 µM; Phosphatidylinositol 4-kinase type 2-alpha (Homo sapiens), Q9BTU6; in the data active = activity change below about -50%; inconclusive = mostly about -30% to -49%
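PI4K2A activity was measured by ADP-Glo luminescence: enzyme (4 ug/mL stock) and phosphatidylinositol (1.2 mM stock) in Tris pH 7.5/MgCl2/EGTA/Triton X-100 buffer were reacted with ATP (300 microM stock) for one hour at ambient temperature.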
FLuc counter 3 – Nrf2 qHTS screen for inhibitors: Purified Fluc Biochemical Counterscreen for Hit Validation; 4% of 1,400 active; Potency, µM (titrated, usually from 57.5 µM), most hits filed as inhibitors; AID 720522, 2013; shares compounds with Nrf2 inh; purified firefly luciferase, luminescence inhibition; also: nearly all actives have a fitted effect of over 65% in size
A549 tox-2 – Nrf2 qHTS screen for inhibitors: A549 ARE-Fluc Cytotoxicity Counterscreen for Hit Validation | 2% of 1,400 active | shares compounds with Nrf2 inh | Potency, µM (highest dose often 46.1 µM), hits mostly inhibitors | A549 ARE-Fluc cells, cytotoxicity counterscreen;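 also: cells exposed to compounds for 18 to 24 hours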
Nrf2 ARE inh – Nrf2 qHTS screen for inhibitors: Nrf2 A549 ARE-Fluc Confirmation Assay for Hit Validation; shares compounds with Nrf2 inh; A549 ARE-firefly luciferase reporter, luminescence; Potency, µM (series often up to 46.1 µM), usual class: inhibitors; 74% of 1,400 active; AID 720524, 2013; also: nearly all actives have a fitted effect of over 65% in size
A number is an active result; i = inactive; ? = inconclusive; nt = not tested or not shown. Unless noted, calls follow the shape of the dose curve; as a rule, active = well fitted curve in the direction sought with a large enough effect; inconclusive = small, poorly fitted or top-dose-only effect, or another doubt; inactive = no such curve, though single readings can be large; an effect the other way counts as inactive or inconclusive.

SMILES | Nrf2 inh | GALK inh | miR-21 act | A549 tox-1 | Nrf2 activator | PI4K2A block | FLuc counter 3 | A549 tox-2 | Nrf2 ARE inh
COc1ccc2c(c1)Oc1ncn(CCN3CCOCC3)c(=N)c1C2c1ccc(OC)c(OC)c1 (stereo unspecified) | i | nt | nt | i | nt | nt | nt | nt | nt
CC[n+]1c(/C=C/c2ccc(OC)c(OC)c2)ccc2ccccc21 | ? | i | i | i | i | i | nt | nt | nt
CC1Cc2cc(S(=O)(=O)NCCc3ccccc3)ccc2N1C(=O)C1CCC1 (stereo unspecified) | ? | nt | i | i | i | i | nt | nt | nt
Cc1nc2ccc(NS(=O)(=O)c3ccc(F)c(C)c3)cc2[nH]1 | 8.2µM | i | i | i | i | i | i | i | 5.8µM
COc1cc(NS(=O)(=O)c2c(C)nc3sc(C)c(C)n3c2=O)cc(OC)c1 | i | nt | i | i | i | i | nt | nt | nt
COc1cc(Cl)c(NS(=O)(=O)c2ccc3c(c2)CC(C)N3C(=O)C2CCC2)c(OC)c1 (stereo unspecified) | 9.2µM | nt | ? | i | i | i | i | i | 8.2µM
CS(=O)(=O)N[C@@H]1C[C@@H]2O[C@H](CO)CC[C@@H]2O[C@@H]1CCc1ccc(-c2ccccc2F)cc1 | nt | nt | nt | nt | nt | i | nt | nt | nt
Cc1ccc(NS(=O)(=O)c2ccc3c(c2)CCO3)cc1C | ? | nt | nt | i | nt | nt | nt | nt | nt
COc1ccccc1C(=O)NC1CCCCN(Cc2ccc(OC(F)(F)F)cc2)C1=O (stereo unspecified) | nt | nt | nt | nt | nt | i | nt | nt | nt
O=[N+]([O-])c1ccccc1S(=O)(=O)N1CCC(c2cn3ccccc3n2)CC1 | nt | nt | nt | nt | nt | i | nt | nt | nt
O=[N+]([O-])c1cccc2nc3ccccc3c(NCCCn3ccnc3[N+](=O)[O-])c12 | 0.15µM | nt | nt | ? | i | i | ? | ? | nt
CC(=O)N1CCN(c2ccc(NCc3ccc(C)cc3)cc2)CC1 | i | i | i | i | i | i | nt | nt | nt
Cc1ccc(-n2c(COc3ccccc3)nnc2SCC(=O)Nc2ccccc2-c2ccccc2)cc1 | nt | nt | nt | nt | nt | i | nt | nt | nt
CN(C(=O)COC(=O)c1c2c(nc3ccccc13)/C(=C/c1cccc([N+](=O)[O-])c1)CCC2)C1CCS(=O)(=O)C1 (stereo unspecified) | i | i | i | i | i | i | nt | nt | nt
C1=C2C[N+]3(CCCC3)CC2Cc2ccc3ccccc3c21 (stereo unspecified) | 2.1µM | i | i | i | i | i | i | i | 7.3µM
COc1cc(NC(=O)CSc2nc(-c3ccco3)cc(C(F)(F)F)n2)cc(OC)c1OC | 9.2µM | nt | i | i | i | i | i | i | ?
COc1ccc(Cn2cc(CN3CC=CS3(=O)=O)nn2)cc1 | nt | nt | nt | nt | nt | i | nt | nt | nt
O=C(NC1CCCCN(Cc2cccc(C(F)(F)F)c2)C1=O)c1c(F)cccc1F (stereo unspecified) | nt | nt | nt | nt | nt | i | nt | nt | nt
COc1ccc(NS(=O)(=O)c2ccc3c(c2)CC(C)N3C(=O)C2CCC2)cc1OC (stereo unspecified) | nt | nt | i | ? | i | i | nt | nt | nt
O=S(=O)(c1ccc2c(c1)OCCO2)N1CCN(c2ncnc3sccc23)CC1 | 2.3µM | i | i | i | i | i | i | i | nt
Cc1ccc(C(=O)Nc2ccc(Br)c(C(F)(F)F)c2)cc1 | 1.6µM | i | i | nt | i | i | 6.7µM | i | nt
CC1CN(c2nc3ccccc3nc2SCC(=O)N2CCN(S(=O)(=O)c3ccccc3)CC2)CC(C)O1 (stereo unspecified) | nt | nt | nt | nt | nt | i | nt | nt | nt
Cc1onc(-c2ccccc2)c1C(=O)NC(=S)NNC(=O)c1ccc(O)cc1O | 7.3µM | i | ? | i | i | i | i | i | 5.8µM
CCCN=C1N/C(=C\c2ccco2)C(=O)N1c1ccccc1 | i | i | i | i | i | i | nt | nt | nt
CC1Cc2cc(S(=O)(=O)NCc3ccccc3)ccc2N1C(=O)C1CCC1 (stereo unspecified) | 1.6µM | i | i | i | i | i | i | i | ?
SMILES | Nrf2 inh | GALK inh | miR-21 act | A549 tox-1 | Nrf2 activator | PI4K2A block | FLuc counter 3 | A549 tox-2 | Nrf2 ARE inh
COc1cc(NS(=O)(=O)c2ccc3c(c2)CC(C)N3C(=O)C2CCC2)cc(OC)c1OC (stereo unspecified) | 6.5µM | nt | i | i | nt | nt | i | i | 2.6µM
COc1cc2c(cc1OC)C(c1ccc(-c3ccc(Cl)cc3Cl)o1)=NCC2 | ? | i | i | ? | i | i | nt | nt | nt
CCOc1ccc2c(c1)C(=NNC(=O)c1ccncc1)c1cc(OCC)ccc1-2 | 5.8µM | i | i | i | i | i | ? | ? | 5.2µM
Cn1cc(S(=O)(=O)N2CCc3ccccc32)cc1C(=O)NC(C)(C)C | 2.1µM | nt | i | i | i | i | i | i | 4.6µM
COc1ccc(N2CCN(S(=O)(=O)c3ccc4c(c3)CC(C)N4C(C)=O)CC2)cc1 (stereo unspecified) | 9.2µM | nt | i | i | i | i | i | i | 5.8µM
Cc1cc(F)ccc1S(=O)(=O)Nc1ccccc1C(=O)Nc1ccccc1-c1nc2ccccc2[nH]1 | 4.1µM | i | ? | 23µM | i | i | i | ? | 16µM
O=C(c1cc(COc2cccc3cnccc23)on1)N1CCCC(CCCO)C1 (stereo unspecified) | 3.7µM | i | ? | i | i | i | i | i | 2.3µM
COc1cc(NC(=O)c2ccc(-c3nc(COc4ccccc4)c(C)o3)cc2)cc(OC)c1 | 5.2µM | nt | i | i | i | i | i | i | 8.2µM
COc1ccc(-c2sc(NC(=O)c3ccc(C)cc3)nc2-c2ccc([N+](=O)[O-])cc2)cc1 | i | i | i | i | i | i | nt | nt | nt
CCC(=O)NC(c1ccc(F)cc1)c1cc(Cl)c2cccnc2c1O (stereo unspecified) | ? | nt | nt | i | nt | nt | nt | nt | nt
Cc1nc2ccc(S(=O)(=O)c3ccc4nc(C)[nH]c4c3)cc2[nH]1 | nt | i | i | i | i | i | nt | nt | nt
CN(C)S(=O)(=O)c1ccc(Nc2nc(C3CC3)nc3c2nnn3Cc2ccccc2Cl)cc1 | 5.8µM | i | i | i | i | i | i | i | 4.1µM
Clc1ccc(OCCN2CCN(c3ncnc4sccc34)CC2)cc1 | 0.26µM | i | i | i | i | i | i | i | 0.46µM
O=S(=O)(c1ccc(Cl)nc1)N1CCC(Cc2ccccc2)CC1 | i | nt | nt | i | i | i | nt | nt | nt
CC(C)CCNC(=O)CSc1nc2c(c(=O)[nH]1)CCC2 | nt | nt | nt | nt | nt | i | nt | nt | nt
CC(C)(C)OC(=O)NCCCNc1ncnc2ccc(-c3ccc4c(c3)OCO4)cc12 | i | nt | nt | i | nt | nt | nt | nt | nt
